# Measured values taken from PubChem BioAssay.
# Assay: HepG2 liver cancer cell viability effects, profiling panel, resazurin fluorescence, 24 h, PK04 Diversity Set (AID 1172); also: test concentration not given here
# Conditions: higher = more signal
row,Structure (SMILES),z-score
1,O=C1O[C@@H](c2ccccc2)[C@@H](c2ccccc2)N2[C@@H](c3ccc(O)cc3)[C@]3(C(=O)Nc4ccc(C#CCCO)cc43)[C@@H](C(=O)Nc3nc4ccccc4s3)[C@H]12,0.43
2,C=CCOC(=O)[C@@H]1[C@H]2C(=O)O[C@H](c3ccccc3)[C@H](c3ccccc3)N2[C@H](c2ccc(OCCOC(=O)[C@H]3C[C@H]4C(=O)N[C@@H](CCCCN(C)C)C(=O)N4[C@H]3c3cccc(OCCO)c3)cc2)[C@@]12C(=O)Nc1ccc(I)cc12,-0.999
3,Cc1c(NC(=O)/C(C#N)=C/C=C/c2ccc(N(C)C)cc2)c(=O)n(-c2ccccc2)n1C,0.29
4,O=C1C2C=CC(C(O)c3cc(C(F)(F)F)cc(C(F)(F)F)c3)N(Nc3ccc([N+](=O)[O-])cc3)C2C(=O)N1c1ccccc1 (configuration not stated),-0.566
5,O=C1NC(=O)C2C1C=CC(C(O)c1cc(C(F)(F)F)cc(C(F)(F)F)c1)N2Nc1ccc(Cl)cc1Cl (configuration not stated),-1.71
6,CO[C@H]1O[C@H](CO)[C@@H](OC(=O)Nc2ccccc2-c2ccccc2)[C@H](OC(=O)Nc2ccc3c(c2)OCO3)[C@@H]1OC(=O)Nc1ccc2c(c1)OCO2,-1.18
7,Cc1ccc(F)cc1S(=O)(=O)N[C@@H]1CCN(Cc2ccc(Oc3ccccc3)cc2)C1,-0.971
8,CCOC(=O)C1=CC[C@@H](c2ccccc2)N(S(=O)(=O)c2ccc(C)cc2)C1,-0.842
9,Cc1ccc(S[C@]2(C(=O)NCC(F)(F)F)CC(=O)N(Cc3ccccc3)[C@@H]2c2ccc(CO)cc2)cc1,-0.991
10,CC(C)CNC(=O)[C@@H]1c2ccccc2C(=O)N(Cc2cc(F)cc(C(F)(F)F)c2)[C@H]1c1ccc(CO)cc1,0.564
11,CCN(CC)c1ccc(N2CC=CC34O[C@@H]5/C=C\CCC(C)OC(=O)C5[C@H]3C(=O)N(CCO)[C@@H]4C2=O)cc1 (some centres not stated),-0.68
12,COc1ccccc1CN1C(=O)c2ccccc2[C@@H](C(=O)NC(C)C)[C@@H]1c1ccc(CO)cc1,1.1
13,[N-]=[N+]=NCc1ccccc1[C@H]1OC(c2ccc(OCCCO)cc2)=N[C@@]1(CCS(=O)(=O)c1ccccc1)C(N)=O,0.437
14,C=CCOC(=O)[C@@H]1[C@H]2C(=O)O[C@H](c3ccccc3)[C@H](c3ccccc3)N2[C@H](c2ccc(OCCOC(=O)[C@H]3C[C@H]4C(=O)N[C@@H](CCCC[N+](C)(C)C)C(=O)N4[C@H]3c3ccc(O)cc3)cc2)[C@@]12C(=O)Nc1ccc(I)cc12,-0.792
15,C=C(CCCC)/C(=C/C[C@@H](OC(C)=O)c1ccc(CO)o1)c1cc(C(=O)OC)ccc1OC,-0.345
16,CC(C)C(O)C1C=CC2C(=O)N(C)C(=O)C2N1N(c1ccccc1)c1ccccc1 (configuration not stated),0.207
17,C=CCNC(=O)[C@@H]1[C@H]2C(=O)O[C@H](c3ccccc3)[C@H](c3ccccc3)N2[C@H](c2ccc(OCCO)cc2)[C@@]12C(=O)N(C(=O)OCCOC)c1ccc(C#CC3=CCCCC3)cc12,-0.344
18,COCCOC(=O)N1C(=O)[C@@]2(c3cc(C#Cc4ccc(OC)cc4)ccc31)[C@H](C(=O)N1CCCCCCC1)[C@H]1C(=O)O[C@H](c3ccccc3)[C@H](c3ccccc3)N1[C@@H]2c1ccc(O)cc1,0.808
19,COC(=O)Cn1c(C(=O)N2CCCC2)cc2c1C[C@H]1CN(C(=O)c3ccccc3)[C@@](Cc3ccc(F)cc3)(C(=O)OC)[C@@H]21,0.716
20,NCCCCCNC(=O)[C@@H]1C[C@@H]2C(=O)N[C@@H](CCCCN)C(=O)N2[C@@H]1c1cccc(OCCO)c1,1.03
21,Cc1ccc(S[C@]2(C(=O)NC(C)C)CC(=O)N(Cc3ccccc3C(F)(F)F)[C@@H]2c2ccc(CO)cc2I)cc1,0.105
22,COCCOC(=O)N1C(=O)[C@@]2(c3cc(C#CC4(O)CCCCCC4)ccc31)[C@H](C(N)=O)[C@H]1C(=O)O[C@H](c3ccccc3)[C@H](c3ccccc3)N1[C@@H]2c1ccccc1OCCO,-1.85
23,C=CC[C@H](OC(=O)Nc1ccc(OC)cc1)c1ccc(O)c2ccccc12,-0.878
24,COCC(=C=CC[C@H](O)c1cccc(OCCO)c1)C[C@H](O)c1ccccn1,1.51
25,C=CC[C@@]1(C(=O)N2CCCCC2)N=C(c2ccc(OCCCO)cc2)O[C@@H]1c1ccccc1,1.63
26,COCCCNC(=O)[C@@H]1c2ccccc2C(=O)N(Cc2ccccc2C(F)(F)F)[C@H]1c1ccc(CO)cc1,0.816
27,COc1ccc([Si](C)(C)[C@H]2[C@H](CCO)O[C@@]3(C(=O)N(Cc4cccc(N5CCCCC5=O)c4)c4ccccc43)[C@@H]2C)cc1,-4.02
